This is a sample that favours compounds with a hit; in the whole collection about 1.2% have one here.
CtBP-E1A inh – qHTS Assay for Inhibitors of the CtBP/E1A Interaction. CtBP / adenovirus E1A interaction (AlphaScreen). AlphaScreen GST-E1A/His-CtBP binding, 1536-well; stronger effect = lower value. activity change, % (concentration not given with the values). 340,000 compounds, 0.49% hits
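GST-E1A and His-tagged CtBP (125 nM each as 5X stock) were preincubated with pin-transferred compound for 2 h at 37 °C in the dark, then glutathione donor and nickel acceptor beads were added for 1 h before AlphaScreen reading.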
CCT modulator – High-Throughput Screening for Modulators of Cytosolic Chaperonin Activity; purified chaperonin ATPase assay, HTRF ADP detection, 30 min; activity change, % (concentration not given with the values), hits read low; 360,000 compounds, 0.3% hits; in the data active = activity change below about -30%
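First, chaperonin was dispensed at 40 nM or 20 nM final depending on batch activity. Next, compounds were pinned at 76 uM and ATP added at 10 uM. After 30 min at 37 °C, ADP detection reagents ran 30 min at ambient temperature.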
pAkt inh – HTS Assay for Inhibitors of Akt Phophorylation: Primary Screen | Neuro2A IGF-stimulated pAkt S473 HTRF, 20 min; stronger effect = lower value | activity change, % for hits at 50 µM | 360,000 compounds, 0.32% hits; in the data active = activity change below about -80%; inconclusive = mostly about -51% to -80%
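Neuro2A cells in DMEM with 0.5% FBS, overnight at 37 deg C, given compound at single 50 µM final, then IGF (6 nM final) for 20 min at 37 deg C. Lysed; phospho-Akt Ser473 by HTRF after 24 h, 665/615 ratio.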
Six1-Eya2 inh – qHTS Assay for Inhibitors of the Six1/Eya2 Interaction | activity change, % (test concentration not listed) | Homeobox protein SIX1 (Homo sapiens) + Protein phosphatase EYA2 (Homo sapiens), … | AlphaScreen GST-Six1/His-Eya2 binding, biochemical; stronger effect = lower value | 360,000 compounds, 0.56% hits
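AlphaScreen luminescence read after one hour at 37 °C in darkness. Pin-transferred compounds met GST-Six1 and His-Eya2 protein (5X stock 250 nM/500 nM) plus glutathione donor and Ni-chelate acceptor beads (5X, 50 ug/mL).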
* hit, by the source's call; i = inactive; ? = inconclusive; / = no result shown. Cut-off read from the data, not from the text of the source, unless noted: active = activity change below about -65%; inconclusive = mostly about -30% to -63%; inactive = weaker than that. % is set by controls: 0 for no effect and ±100 for the full control effect.

SMILES	CtBP-E1A inh	CCT modulator	pAkt inh	Six1-Eya2 inh
Cc1ccc(S(=O)(=O)N(CC(O)CN(C)C)c2ccccc2)cc1 (stereo not given)	1.9	-0.5	-108.5%*	0.2
COCCNC(=O)C1CCCN(C(=O)COc2ccc(C(C)(C)C)cc2)CC1 (stereo not given)	4.2	-3.1	i	3.3
Cc1oc(-c2cccc(Cl)c2)nc1CN1CCC(C(=O)NCC2CCCO2)CC1 (stereo not given)	4.6	-0.6	/	2.9
Cc1cc([N+](=O)[O-])nn1Cc1ccc(C(=O)N/N=C/c2ccc(O)cc2O)cc1	?	0.5	i	-88.5*
O=C(Nc1ccccc1)OCC1COC(c2ccccc2)(c2ccccc2)O1 (stereo not given)	11.9	-1.7	i	12.2
CCCC(=O)N1CCCC1(C)C(=O)Nc1cc(OC)c(OC)c(OC)c1 (stereo not given)	4.7	-0.4	i	5.8
CCCNC(=O)NC(=O)COc1c(F)c(F)cc(F)c1F	-8.9	-0.9	-101.5%*	5.5
Oc1ccc(C=NNc2ccccn2)c(O)c1	-4.7	-1.2	i	-91.0*
CCCCN(CCCC)C(=S)N/N=C/c1c(C)[nH]n(-c2ccccc2)c1=O	-18.9	-88.6*	i	-19.1
O=C(/C=C/c1ccccc1)Oc1cccc2cccnc12	/	-0.7	i	-72.9*
Cc1cc(C)n(CC(=O)N/N=C/c2cc([N+](=O)[O-])ccc2O)n1	-91.1*	-0.6	i	-88.0*
COc1ccc(C(=O)NC(C)C2CC3CCC2C3)cc1 (stereo not given)	0.0	0.1	i	20.1
CC(=O)c1coc2c1cc(O)c1ccccc12	-3.1	-0.3	i	-1.4
O=C(CSC1=NNC(c2ccccn2)S1)Nc1ccccc1 (stereo not given)	-94.0*	0.0	i	-93.9*
Cc1n[nH]c(C)c1S(=O)(=O)N1CCCC(C(=O)N2CCN(c3ccc(Cl)cc3)CC2)C1 (stereo not given)	-1.7	1.2	i	-5.7
CCOc1ccccc1NC(=O)CSc1nc(N)c(C#N)cc1C#N	-8.9	-1.8	-96.3%*	-8.9
O=C(NCCCCc1ccccc1)C1CC(c2ccccc2C(F)(F)F)=NO1 (stereo not given)	9.6	1.6	i	10.3
CCOC(=O)C1CCCN(C(=O)CN2C(=O)/C(=C/c3ccc(OC)cc3)Oc3ccccc32)C1 (stereo not given)	3.8	-0.7	i	14.5
CN(C)c1ccc(NC(=O)c2ccc(COc3cccc(Cl)c3)o2)cc1	?	-2.5	i	-71.5*
Nc1nc(-c2ccccn2)nc(N)c1Cc1c(F)cccc1Cl	-92.3*	2.6	i	-79.4*
COC(=O)N1CCCCC1c1cc(C(=O)Nc2cccc3c2CCCC3)no1 (stereo not given)	1.2	-1.8	i	2.0
CCSc1nnc(NC(=O)c2ccco2)s1	-4.7	0.9	-112.3%*	10.0
CC(=O)Nc1cccc(-c2nn[nH]n2)c1	-1.0	0.0	i	-4.0
O=C(N/N=C/C(Cl)=C/c1ccc([N+](=O)[O-])cc1)C(=O)Nc1ccc(C(=O)O)cc1	-98.3*	-1.0	i	-19.3
O=C(Nc1nc(-c2ccccn2)cs1)c1ncc(Cl)c(Cl)c1Cl	-74.5*	-3.2	i	?
SMILES	CtBP-E1A inh	CCT modulator	pAkt inh	Six1-Eya2 inh
COCC(=O)N1C[C@H](C)[C@H](OC)CN(C)C(=O)c2cc(NC(=O)Nc3cccc(F)c3)ccc2OC[C@@H]1C	3.1	/	i	-1.2
NC1=NC(=Nc2cccc(S(=O)(=O)N3CCOCC3)c2)c2ccccc21	-4.4	-2.3	i	-10.5
NS(=O)(=O)c1cccc(C(=O)N2CCCc3ccccc32)c1	0.5	1.6	i	-11.5
Cn1c(=O)c(Nc2ccc(Cl)cc2)c2c3c(cccc31)C(=O)c1ccccc1-2	/	-1.0	i	-3.0
COc1ccc(OC)c(N(CC(=O)NCCSCc2ccc(C)cc2)S(C)(=O)=O)c1	-16.4	0.9	i	13.4
O=C1CN(S(=O)(=O)c2ccc([N+](=O)[O-])cc2)CC(=O)N1	1.0	-51.8*	i	2.1
COC(=O)[C@@]12CCCN1[C@H](c1ccc(-c3cccc(Cl)c3)cc1)[C@H]1C(=O)N(C)C(=O)[C@H]12	-7.0	-0.1	i	-14.8
CC(C)(C)c1cc(C(F)(F)F)c(C#N)c(=O)[nH]1	-2.2	-2.6	i	-1.2
CCC(Oc1ccccc1)C(=O)NCCOC (stereo not given)	6.5	0.9	i	8.3
CNCCCNC(=O)c1ccc(/C=N/O)nc1	?	-6.1	i	-69.0*
O=C(N/N=C/c1ccccn1)c1ccc(Br)cc1	-65.2*	-0.6	i	?
O=C(CSc1nnc(NC(=O)c2cccc(Cl)c2)s1)NCC1CCCO1 (stereo not given)	2.0	-2.9	i	3.7
Cc1ccc(N=Nc2ccc(O)c3ncccc23)cc1	-22.8	-2.5	i	?
Cc1ccc(C(=O)Sc2cccccc2=O)cc1	-89.5*	-1.2	i	-76.8*
C[N+](C)(C)CCCNC(=O)c1ccc(/C=N/O)nc1	?	-0.5	i	-69.2*
COc1ccccc1NC(=O)c1cc2c(CO)cnc(C)c2oc1=Nc1ccc(OC)c(OC)c1	-6.1	2.8	i	2.6
CCC1(CC)N=C(c2ccccc2)C(=S)N1	/	1.7	i	0.9
CC(NC(=O)c1ccc(N(C)C)cc1)C1CC2CCC1C2 (stereo not given)	-0.6	-44.2*	i	-7.0
CC(O)CNc1nc2c(c(=O)n(C)c(=O)n2C)n1CCc1ccccc1 (stereo not given)	1.7	0.5	-111.5%*	-0.4
CC(=O)Nc1ccccc1-c1nn[nH]n1	-0.1	-0.7	-101.3%*	0.0
O=C(Oc1c(CN2CCOCC2)cc(Cl)c2cccnc12)c1ccccc1Cl	-91.2*	-5.7	i	-93.2*
COc1ccccc1N1CCN(S(=O)(=O)/C=C/c2ccccc2)CC1	-3.9	-0.8	-125.5%*	-1.5
CCSc1nnc(NC(=O)c2cnccn2)s1	1.0	0.0	i	-1.0
COc1c(Br)cc(Br)cc1/C=N/NC(=O)c1cccnc1	-1.9	0.9	i	-7.9
O=C(/C=C/c1ccc(Cl)cc1)NCCN1CCOCC1	12.0	0.0	-95.3%*	-0.7
Cc1nn(-c2ccc(C(F)(F)F)cn2)c(C)c1Oc1ccccc1O	1.9	1.2	i	3.6
COCCCNC(=S)NNC(=O)c1ccccn1	-87.1*	0.6	i	-92.7*
COc1cc(/C=C(\C#N)C(=O)NC(C)C)ccc1OCc1ccc(C(=O)O)cc1	-73.2*	-0.5	i	-0.9
O=C(NCc1ccccn1)Nc1cccc(Cl)c1	2.8	-42.5*	i	0.3

Assay outcomes deposited in PubChem by National Center for Advancing Translational Sciences (NCATS).
